Screens deposited in PubChem BioAssay by National Center for Advancing Translational Sciences (NCATS).
hNpr1 antagonist = blocks ANP-stimulated signaling of human Npr1 receptor | P16066 | HEK293 hNpr1 GloSensor cGMP, ANP-stimulated luminescence | Potency, µM (titrated, usually from 46.3 µM), without a hit: top-dose activity change, negative = inhibition, actives largely listed as inhibitors | hit rate 1.6% among 76,000; calls by dose curve; note: nearly all actives have a fitted effect of over 60% in size
Target sequence (P16066 whole entry, looked up): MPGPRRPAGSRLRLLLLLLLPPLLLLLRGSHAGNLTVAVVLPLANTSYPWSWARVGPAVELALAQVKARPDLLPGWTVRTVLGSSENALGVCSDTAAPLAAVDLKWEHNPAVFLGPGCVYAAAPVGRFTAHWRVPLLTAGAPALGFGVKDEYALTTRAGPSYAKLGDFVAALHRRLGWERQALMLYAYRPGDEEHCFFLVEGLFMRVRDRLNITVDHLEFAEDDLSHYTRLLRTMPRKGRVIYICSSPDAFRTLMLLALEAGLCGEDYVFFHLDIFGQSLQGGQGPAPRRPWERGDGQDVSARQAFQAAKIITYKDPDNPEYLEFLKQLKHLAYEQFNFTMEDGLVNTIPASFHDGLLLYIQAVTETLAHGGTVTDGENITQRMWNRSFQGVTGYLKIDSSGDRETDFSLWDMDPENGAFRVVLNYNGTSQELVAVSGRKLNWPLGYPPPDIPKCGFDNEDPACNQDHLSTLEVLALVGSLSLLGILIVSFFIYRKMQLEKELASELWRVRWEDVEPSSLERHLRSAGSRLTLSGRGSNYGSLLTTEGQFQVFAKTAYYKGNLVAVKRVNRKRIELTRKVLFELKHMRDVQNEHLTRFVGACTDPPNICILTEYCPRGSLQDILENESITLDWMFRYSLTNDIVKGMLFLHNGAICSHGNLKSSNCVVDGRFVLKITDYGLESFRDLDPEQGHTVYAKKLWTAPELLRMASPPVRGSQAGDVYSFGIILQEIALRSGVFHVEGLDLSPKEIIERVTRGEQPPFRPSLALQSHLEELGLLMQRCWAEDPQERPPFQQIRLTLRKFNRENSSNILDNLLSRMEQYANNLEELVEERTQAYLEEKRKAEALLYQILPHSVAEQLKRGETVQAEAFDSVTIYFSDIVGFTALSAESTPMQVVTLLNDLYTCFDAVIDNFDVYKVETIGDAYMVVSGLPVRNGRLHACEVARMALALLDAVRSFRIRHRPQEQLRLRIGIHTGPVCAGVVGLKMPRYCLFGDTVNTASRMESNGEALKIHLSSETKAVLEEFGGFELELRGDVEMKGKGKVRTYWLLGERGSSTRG
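HEK293 cells stably expressing human Npr1 and cGMP GloSensor pGS-40F, loaded 2 h with 2% GloSensor reagent, given compound 30 min at room temperature. Luminescence read before and 20 min after 0.1 nM hNppA.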
Luciferase inh = inhibitors of firefly (Photinus pyralis) luciferase; purified P. pyralis luciferase, luminescence, biochemical; Potency, µM (doses to about 115 µM), hits mostly inhibitors; hit rate 2.5% among 76,000; P08659; AID 1347043; note: nearly all actives have a fitted effect of over 65% in size
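Purified P. pyralis luciferase (10nM final) in 50mM Tris acetate pH 7.5, 10mM Mg acetate, 0.01% Tween-20, 0.05% BSA with 10uM D-luciferin and 10uM ATP. Compounds titrated qHTS. Luminescence imaged on CCD.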
HEK cytotox = HEK 293 cell cytotoxicity; HEK 293 viability, ATP luminescence (CellTiter-Glo), 48-72 h; Potency, µM (doses to about 115 µM), for inactives: at the highest dose activity change, negative = cytotoxicity, hits mostly inhibitors; AID 1345083; hit rate 6.6% among 94,000; note: nearly all actives have a fitted effect of over 60% in size
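Luminescence from cellular ATP, measured with CellTiter-Glo, indicates HEK 293 viability. Cells plated at 250 cells/well are treated with compound for 48 or 72 hr at 37 degree Celsius before reagent addition.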
NIH3T3 tox = kills NIH 3T3 cells | NIH 3T3 viability, CellTiter-Glo ATP luminescence, 48-72 h | Potency, µM (doses to about 96.7 µM), for the others: at the highest dose activity change, negative = cytotoxicity, usual class: inhibitors | hit rate 4.3% among 94,000 | AID 1345082; note: nearly all actives have a fitted effect of over 55% in size
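Mouse fibroblast NIH 3T3 cells, 400 per well, received compound via pintool and were incubated for 48 or 72 hr prior to CellTiter-Glo ATP luminescence measurement.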
GPT2 inh = inhibitors of human GPT2 alanine aminotransferase; Recombinant GPT2, coupled pyruvate oxidase/HRP Amplex Red fluorescence; Potency, µM (titrated, usually from 57.7 µM), for the others: at the highest dose activity change, negative = inhibition, actives largely listed as inhibitors; hit rate 0.25% among 100,000; AID 1671188; note: nearly all actives have a fitted effect of over 60% in size
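Recombinant GPT2 (10ng/uL) with 250uM a-KG and 2mM L-alanine, 30 min at room temperature, in HEPES pH 7.5 buffer. Pyruvate detected by pyruvate oxidase/HRP/Amplex Red fluorescence after 30 min in the dark; AOA (50uM) as positive control.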
Active calls of the source: *; i = inactive; u = inconclusive; x = not tested or not shown; [ ] = remark or other dose. A selection: hits, their analogues and other compounds. The true share with any hit is near 10%. Unless noted, calls come from the whole dose curve; as a rule, active = well fitted curve in the direction sought with a large enough effect; inconclusive = small, poorly fitted or top-dose-only effect, or another doubt; inactive = no such curve, though single readings can be large; an effect the other way counts as inactive or inconclusive. % is set by controls: 0 for no effect and ±100 for the full control effect; potency is the fitted concentration of half-maximal effect.

SMILES	hNpr1 antagonist	Luciferase inh	HEK cytotox	NIH3T3 tox	GPT2 inh
CCOc1ccc(CC(=O)NCCn2ccn3nc(-c4ccc(C)cc4C)cc3c2=O)cc1	u	25µM*	u	u	-8%
O=C(NCc1cccc(C(F)(F)F)c1)c1ccc2nnc(-c3cc(C(F)(F)F)cc(C(F)(F)F)c3)n2c1	x	x	14µM*	20µM*	-11%
NS(=O)(=O)c1ccc(C(=O)N2C[C@@H](CN3CCCCC3)[C@@H](CO)C2)cc1	3%	i	-4%	i	-8%
CN(C)C(=O)c1cccnc1CC1CC(=O)N(c2ccccc2)C1 (stereo not given)	-1%	i	1%	0%	i
COc1cccc(-c2cc(C(=O)N3CCC(c4ccccc4)CC3)c3cnn(C)c3n2)c1	x	x	35µM*	u	x
O=C(Nc1ccc(Cl)cc1)N1Cc2[nH]cnc2C[C@H]1c1nc(-c2ccc3ccccc3c2)no1	-2%	32µM*	u	u	-4%
COc1ccc(C(=O)NCCNC(=O)c2ccc(-c3cccc(OC)c3)cc2)cc1	x	x	-3%	-23%	x
CNC(=O)CCn1ncc2cc(OCc3ccccc3-c3cc(F)cc(OC)c3)ccc21	-6%[70.6 µM]	i	71µM*	u	-8%[88.5 µM]
COC1CCN(c2cc(-c3ccsc3)nc3c(C)noc23)CC1	-2%[70.6 µM]	i	79µM*	u	i
Cc1nc(C)c(C(=O)N2CCOc3ccc(CN4CCCCC4)cc3C2)s1	2%	i	u	-13%	0%
CC(/C=C/C1(O)C(C)(C)CC(O)CC1(C)O)OC1OC(CO)C(O)C(O)C1O (stereo not given)	x	x	x	x	3%[27.3 µM]
O=C(C1CCCN1C(=O)C1CC1)N1CCC(c2nc3ccncc3[nH]2)C1 (stereo not given)	x	x	i	4%[138 µM]	i
COc1ccccc1N1CCN(C(=O)c2cc3n(n2)CC(c2ccc(Cl)cc2)OC3)CC1 (stereo not given)	u	i	u	u	i
Cc1nn2c(c1-c1ccccc1OCc1ccccc1)N(C(=O)C(C)C)CCC2	-1%[70.6 µM]	i	32µM*	89µM*	-9%[88.5 µM]
O=C(NCc1ccc(F)cc1)c1cn2cc(-c3ccc(F)cc3)sc2n1	x	x	u	u	i
COc1cccc(-c2cc(-c3ccccc3)nc3c(C)noc23)c1	1%[70.6 µM]	i	u	u	4%[88.5 µM]
N#Cc1cccc(CN2Cc3[nH]cnc3C[C@H]2c2nc(-c3ccc(OC(F)(F)F)cc3)no2)c1	-27%	u	u	u	-15%
Cc1cccc(C(=O)N2CCCC(c3nnnn3-c3ccccc3)C2)c1 (stereo not given)	x	x	u	-44%	i
Cc1nn(-c2ccccc2)c2c1C(C(C)C)N(C1CN(C(=O)C3CCCC3)C1)C2=O (stereo not given)	x	x	45µM*	40µM*	x
Nc1cc(C(=O)N2CCc3onc(-c4ccc(-c5ccccc5)cc4)c3C2)[nH]n1	13µM*	u	18µM*	u	i
COc1cccc(NC(=O)c2ccc3c(c2)C(O)CCCCCN3C)c1 (stereo not given)	-23%	35µM*	u	u	i
COc1ccc(S(=O)(=O)NC[C@H]2COCc3nc4ccc(C)cc4n32)cc1	u	i	u	89µM*	-2%[88.5 µM]
O=C(O)[C@@H]1[C@H]2C[C@H]3c4[nH]c5ccccc5c4CCN3C[C@@H]2CC[C@@H]1O	x	x	x	x	0%
O[C@@H]1C[C@@H](c2nc(-c3ccc4c(c3)OCO4)no2)N(CC2CCCCC2)C1	-5%[70.6 µM]	u	89µM*	89µM*	i
COc1ccccc1-c1cnc(Nc2ccc3c(c2)OCCO3)c2c1CCO2	u	14µM*	u	-27%[138 µM]	-22%[88.5 µM]
SMILES	hNpr1 antagonist	Luciferase inh	HEK cytotox	NIH3T3 tox	GPT2 inh
COC(=O)[C@@H]1Cc2ncn(Cc3ccc(OC)cc3)c2CN1Cc1ccc(F)cc1	u	i	63µM*	u	-24%[88.5 µM]
COc1ccc(CNC(=O)C2CCCN(c3nccc(Nc4ccc(C)cc4)n3)C2)cc1 (stereo not given)	x	x	10µM*	u	i
O=C(Cc1ccccc1Br)N1CCN(c2cc(-c3cccs3)[nH]n2)CC1	-28%	i	u	u	i
CCC(=O)N1CCN(c2nc3c(s2)CC(C(=O)Nc2ccc(C(C)C)cc2)CC3)CC1 (stereo not given)	u	i	35µM*	u	i
O=C(O)Cn1ccc2cc(OCC3CCN(C(=O)OC4CCCC4)CC3)cnc21	-2%[70.6 µM]	u	i	32µM*	4%[88.5 µM]
Cc1cc(C(=O)N[C@H](C)c2onc(C)c2C(=O)O)c(C)o1	-1%[70.6 µM]	i	i	-2%[138 µM]	1%[88.5 µM]
Cc1csc(NC(=O)c2nc3c(o2)CCN(Cc2ccc(C#N)cc2)CC3)n1	u	22µM*	u	u	4%[88.5 µM]
CCn1cc(-c2cc3c(cn2)CN(Cc2ccncc2)CCN3)cn1	-1%[70.6 µM]	u	u	-37%[138 µM]	2%[88.5 µM]
Cc1[nH]ncc1CNC(=O)CN1CCCc2nc(-c3ccccc3)ncc2C1=O	-1%	i	-15%	-15%	i
COCc1nc(C2CC(NC(=O)c3cc(Cl)cn3C)C2)cc(=O)[nH]1 (stereo not given)	7%	i	-9%	-16%	2%
COc1ccccc1CN(Cc1ccccc1OC)C[C@@H]1C=C(C)[C@H](Cc2nc3c(C)cccc3[nH]2)C[C@H]1C(C)C	u	i	16µM*	32µM*	-9%
COc1ccc(-c2cnc3[nH]cc(CC(=O)N4CCOCC4)c3c2)cn1	-27%[70.6 µM]	u	u	25µM*	u
Cc1ccc(C2Cn3cnc(C(=O)N4CCC(C(=O)NCCC5=CCCCC5)CC4)c3CO2)cc1 (stereo not given)	-10%	28µM*	-14%	-26%	i
O=C(NCCc1ccccn1)c1ccnc(-c2nnc3ccc(Nc4ccccc4)nn23)c1	5%[70.6 µM]	u	-26%[172 µM]	u	-9%[88.5 µM]
Cc1noc(C)c1Cc1ccc(C(=O)N2CCC(OCCOc3ccccc3)CC2)o1	x	x	40µM*	u	-2%
CC(C)N1C[C@@H](F)[C@@H](OCc2nc3ccc(F)cc3[nH]2)C1	6%[70.6 µM]	i	-5%[172 µM]	i	0%[88.5 µM]
COc1ccccc1CCC(=O)N(C)C1CCc2nn(CC3CC3)c(=O)n2CC1 (stereo not given)	1%	i	u	-19%	1%
COc1ccc(Nc2ccnc(N3CCCC(C(=O)NCc4cccc(OC)c4)C3)n2)cc1 (stereo not given)	x	x	25µM*	35µM*	i
